# Sampled rows, rich in hits. Any-hit rate of the full collection: about 2.5%.
# ATG4B inhibitor – inhibitors of human ATG4B cysteine protease | Q9Y4P1 | ATG4B cleavage of LC3-PLA2, NBD-HPC fluorescence, 1 h | inhibition, % at 8.33 µM | 340,000 compounds, 0.51% hits; in the data active = inhibition above about 40%
# Target sequence (Q9Y4P1 whole entry, looked up): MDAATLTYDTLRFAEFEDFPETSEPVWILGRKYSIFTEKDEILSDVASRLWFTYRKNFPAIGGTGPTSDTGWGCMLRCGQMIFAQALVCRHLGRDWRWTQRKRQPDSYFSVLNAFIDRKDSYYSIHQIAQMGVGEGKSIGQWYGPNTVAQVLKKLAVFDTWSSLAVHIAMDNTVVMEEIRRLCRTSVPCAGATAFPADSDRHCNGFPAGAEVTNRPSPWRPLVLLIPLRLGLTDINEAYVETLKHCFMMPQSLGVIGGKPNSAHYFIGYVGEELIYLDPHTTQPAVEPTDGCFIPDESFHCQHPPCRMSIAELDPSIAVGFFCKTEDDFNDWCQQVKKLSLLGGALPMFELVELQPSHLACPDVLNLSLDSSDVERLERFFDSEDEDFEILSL
# Mot1-301 SUMO – inhibitors of SUMOylation pathway: yeast Mot1-301 growth rescue. S. cerevisiae Mot1-301 growth rescue, ATP luminescence, 38.5C; percent above DMSO median, 100 means doubled. growth rescue, % at 18.8 µM. 320,000 compounds, 1% hits. AID 2716;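 active = every valid replicate shows activation above 250% relative to neutral control wells; inactive = the rest, any valid replicate at or below 250%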
# Efflux pump mplx – blocks antifungal efflux pumps in multiplex yeast assay | S. cerevisiae Candida pump triplex, Nile Red efflux | inhibition, % at 10 µM | 330,000 compounds, 0.44% hits;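 active = plate passing quality check with inhibition over a set limit, or well fluorescence over plate mean plus 4 SD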;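 note: Nile Red retained in pooled yeast measured as flow cytometry median fluorescence; higher means more Nile Red kept so more efflux inhibition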
# V-ATPase pH – regulators of yeast V-ATPase proton transport; 350,000 compounds, 0.37% hits; S. cerevisiae, pHLuorin cytosolic pH fluorescence; response, % at 10 µM; in the data active = response mostly above about 7.3%, no sharp cut-off; inactive = mostly below about 5.4%; note: actives read high
# AI-2 QS mod – modulators of Vibrio harveyi AI-2 quorum sensing system | Vibrio harveyi JMH597 AI-2 luminescence/OD600 ratio, 9 h; hits give low values; strain lacks LuxN and CqsS sensors; 0 = neutral-control median | activity change, % at 7.5 µM | 300,000 compounds, 0.4% hits | AID 2094; in the data active = activity change below about -75%, passing the limit was not always enough;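 note: luminescence divided by OD600 gain over 9 h not by final OD600 alone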
# Cmpd fluor yeast – compound fluorescence in yeast efflux pump counter-screen | shares compounds with Efflux pump mplx | S. cerevisiae AD/pABC3, flow cytometry | fluorescence ratio to DMSO, % at 10 µM | 1,700 compounds, 4% hits | AID 588517;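 active = fluorescence ratio to DMSO above its plate's cutoff, the plate mean ratio plus 5 SD, cut at about 210% in these data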;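 note: unstained yeast with no Nile Red so the signal is compound autofluorescence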
# Mdr1 pump inh – inhibitors of Candida albicans Mdr1 efflux pump. S. cerevisiae AD/CaMDR1, Nile Red efflux, flow cytometry. inhibition, % at 10 µM. 1,700 compounds, 1% hits. shares compounds with Efflux pump mplx; in the data active = inhibition above about 26%;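 note: higher means more Nile Red retained so more efflux inhibition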
# CaCdr2 efflux inh – blocks the Candida albicans Cdr2 efflux pump in yeast | 1,700 compounds, 4% hits | Nile Red retention ratio vs DMSO, % at 10 µM | S. cerevisiae AD/CaCDR2, Nile Red retention, flow cytometry | shares compounds with Efflux pump mplx; in the data active = Nile Red retention ratio vs DMSO above about 190%;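 note: higher ratio means more blocking of Cdr2 efflux of the dye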
# Cdr1 pump inh – Candida Cdr1 efflux pump inhibition; shares compounds with Efflux pump mplx; S. cerevisiae AD/CaCDR1, Nile Red efflux, flow cytometry; 1,700 compounds, 1% hits; AID 588522; inhibition, % at 10 µM;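 active = inhibition above the screen-wide mean plus twice its standard deviation, cut at about 32% in these data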
# Hits are given with their value; - = inactive; . = not tested or not shown.
SMILES,ATG4B inhibitor,Mot1-301 SUMO,Efflux pump mplx,V-ATPase pH,AI-2 QS mod,Cmpd fluor yeast,Mdr1 pump inh,CaCdr2 efflux inh,Cdr1 pump inh
COc1nc(NC23CC4CC(CC(C4)C2)C3)nc(OC)n1,-,-,0.5,-,-,-,-,-,-
Cn1c(SCC(=O)Nc2nc3ccccc3s2)nnc1-c1ccccc1,-,-,-,-,.,.,.,.,.
CCn1c(=O)c2ccccc2n(Cc2ccc([N+](=O)[O-])cc2)c1=O,-,-,0.6,-,-,-,-,-,-
O=C(CSc1ccccc1F)Nc1ccc(N2CCOCC2)cc1,-,-,0.8,-,.,-,-,-,-
O=C(Nc1ccc([N+](=O)[O-])cc1)c1ccc(Cn2cc([N+](=O)[O-])cn2)cc1,-,-,-,-,-,.,.,.,.
CCSc1nnc(SCC(=O)c2c(N)n(C)c(=O)n(C)c2=O)s1,-,.,.,-,.,.,.,.,.
O=C(NC(=S)Nc1ccccc1N1CCOCC1)c1ccc(-c2cccc(Cl)c2)o1,-,-,11.1,-,-,-,-,-,-
Cc1cc(=O)oc2cc(OCC(=O)NCCCN3CCCC3=O)c(Cl)cc12,-,-,-,-,-,.,.,.,.
CC(=O)c1c(C)[nH]c(-c2ccccc2)c1C,-,-,8.0,-,-,-,-,-,-
CC1(C)C2CCC1(CS(=O)(=O)N1CCOCC1)C(=O)C2 (configuration not stated),-,-,1.4,-,-,-,-,-,-
Cc1ccc(S(=O)(=O)N2CCOCC2)cc1NC(=O)COC(=O)CSc1ccc(Br)cc1C,-,.,-,-,-,.,.,.,.
FC(F)(F)c1cc(-c2ccco2)nc(NCc2cccnc2)n1,-,-,-,-,-,.,.,.,.
CCOC(=O)c1nc(Nc2ccc(C(C)=O)cc2)c2ccccc2n1,-,-,-,-,-,.,.,.,.
Cc1cc(C)c(S(=O)(=O)Nc2ccc(O)c(Sc3ncn[nH]3)c2)cc1C,-,-,-,-,-,-,-,-,-
CCCOc1ccc(-c2nc(N3CCN(CC)CC3)c3ccccc3n2)cc1,-,-,-,-,-,.,.,.,.
COc1ccc(CC(=O)Nc2ccccc2NC(=O)Cc2ccc(OC)cc2)cc1,-,-,-,-,-,.,.,.,.
Cc1ccc(C(=O)OCC(=O)NCCN2C(=O)CSC2=O)cc1,-,-,-,-,-,-,-,-,-
O=C(NC1CCCCCCC1)NC1CCCCC1,-,-,1.0,-,-,-,-,-,-
O=C(c1ccoc1)N1CCC2(CC1)Oc1ccc(F)cc1C(=O)C21CC(c2ccccc2)=NO1 (configuration not stated),-,-,67.1,-,-,-,95.2,-,43.3
Cc1ccc(S(=O)(=O)N(C)C[C@H]2Oc3c(NC(=O)Nc4cccc5ccccc45)cccc3C(=O)N([C@@H](C)CO)C[C@@H]2C)cc1,.,.,-,-,.,-,-,-,-
CCn1c2ccccc2c2cc(NC(=O)C(C)OC(=O)c3ccc(NC(=O)CC#N)cc3)ccc21 (configuration not stated),-,-,0.4,-,.,-,-,-,-
O=C(Cc1ccccc1)NN1C(=O)/C(=C/c2ccc(C(=O)O)cc2)SC1=S,-,-,-,-,-,-,-,-,-
NC(=S)NN=C1Cc2cccc3cccc1c23,-,.,.,-,.,.,.,.,.
CCSc1cc(N2CCCC2)nc(-c2ccccc2Cl)n1,-,-,-,-,-,-,-,-,-
CC1(C)CC(=O)C(C(=O)c2ccccc2)C(=O)C1,-,-,-,-,-,.,.,.,.
SMILES,ATG4B inhibitor,Mot1-301 SUMO,Efflux pump mplx,V-ATPase pH,AI-2 QS mod,Cmpd fluor yeast,Mdr1 pump inh,CaCdr2 efflux inh,Cdr1 pump inh
COc1ccc(CCNC(=O)c2ccc(-c3ccc([N+](=O)[O-])cc3Cl)o2)cc1,-,-,6.7,-,-,-,-,-,-
Cc1ccc(NC(=O)CSCC(=O)N(C)Cc2c(F)cccc2Cl)cc1,.,.,.,-,.,.,.,.,.
O=C(OCc1ccccc1)N1CCC2CC1c1ccc(N3CCNCC3)cc12 (configuration not stated),.,.,.,-,.,.,.,.,.
COc1cc(/C=C(\C#N)C(=O)c2c[nH]c3ccccc23)cc(OC)c1O,-,-,0.9,-,-,-,-,-,-
O=C(c1ccc2c(c1)OCO2)N1CCC2(CC1)Oc1ccc(F)cc1C(=O)C21CC(c2ccccc2)=NO1 (configuration not stated),-,-,84.9,-,-,-,81.5,-,49.5
Cc1nn(C(C)C(=O)N/N=C/c2ccc(N(C)C)cc2)c(C)c1[N+](=O)[O-] (configuration not stated),-,-,-,-,-,.,.,.,.
CC(C(=O)Nc1ccccc1C(=O)N1CCOCC1)N(c1ccc(Cl)cc1)S(C)(=O)=O (configuration not stated),-,-,0.7,-,-,-,-,-,-
CCOc1ccc(-c2c(C(=O)N/N=C/c3ccccc3)nnn2-c2nonc2N)cc1,-,-,-,-,-,-,-,-,-
O=C(c1ccoc1)N1CCC2(CC1)Oc1ccc(F)cc1C(=O)C21CC(c2ccc(Cl)cc2)=NO1 (configuration not stated),-,-,5.5,-,-,-,-,-,52.9
O=C(Cn1cncn1)NCc1cccc2ccccc12,-,-,0.9,-,-,-,-,-,-
Brc1ccc(-c2noc(CCc3ccccc3)n2)cc1,-,-,-,-,-,.,.,.,.
Cc1noc(C)c1COc1ccccc1C(=O)N1CCN(c2cccc(C(F)(F)F)c2)CC1,-,-,1.1,-,.,-,-,-,-
CCN(CC)S(=O)(=O)c1ccc(C(=O)OCC(=O)NCCN2C(=O)CSC2=O)cc1,-,-,-,-,-,-,-,-,-
Cc1ccc(NC(=O)N2CCCC2C(=O)NCCc2ccccc2)cc1 (configuration not stated),-,.,.,-,-,.,.,.,.
Cc1ccc(-n2ncc3c2CCCC3NC(=O)CSc2ccccn2)cc1C (configuration not stated),-,-,-,-,-,.,.,.,.
COc1ccc(CNC(=O)c2cc3c(s2)CN(Cc2ccccc2)C3)cc1,-,-,0.5,-,-,-,-,-,-
C=CCn1c(SCc2cc([N+](=O)[O-])cc3c2OCOC3)nc2cc(C(=O)O)ccc2c1=O,-,-,-,-,-,.,.,.,.
CCOc1cc(/C=N/NC(=O)C(=O)NC)cc(Br)c1O,-,-,-,-,-,.,.,.,.

# Compound activity as filed in PubChem BioAssay.
